Measurements from PubChem BioAssay AID2017 (National Center for Advancing Translational Sciences (NCATS), 2009).
Inconclusive results are not listed. Activity calls are given as the source filed them. The call rests on the fitted dose curve; in most records, active means well fitted curve in the direction sought with a large enough effect; inconclusive means small, poorly fitted or top-dose-only effect, or another doubt; inactive means no such curve, though single readings can be large or run the other way.

Molecular target: 4-diphosphocytidyl-2-C-methyl-D-erythritol kinase, chloroplastic (Arabidopsis thaliana) (UniProt O81014)
Sequence (O81014 whole entry, looked up): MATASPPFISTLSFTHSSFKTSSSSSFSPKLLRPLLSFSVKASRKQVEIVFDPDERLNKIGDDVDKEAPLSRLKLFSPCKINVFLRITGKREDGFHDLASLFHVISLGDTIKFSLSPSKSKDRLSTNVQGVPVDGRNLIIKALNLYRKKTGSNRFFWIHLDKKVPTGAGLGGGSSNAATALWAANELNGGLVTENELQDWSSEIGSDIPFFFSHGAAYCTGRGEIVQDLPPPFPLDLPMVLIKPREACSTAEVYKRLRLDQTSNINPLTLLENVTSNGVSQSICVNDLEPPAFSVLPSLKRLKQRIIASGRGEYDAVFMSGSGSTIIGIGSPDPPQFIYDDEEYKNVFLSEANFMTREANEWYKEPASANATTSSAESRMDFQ
Assay: Confirmatory Assay for Inhibitors of Human Galactokinase (GALK): CDP-Me assay counterscreen
Conditions: ATP depletion, Kinase-Glo luminescence
In short: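 Luminescent read-out of ATP remaining (Kinase-Glo Plus) after 1 h at room temperature. Reaction: 0.25 ug/mL CDP-Me kinase, ATP 15 uM, CDP-ME 30 uM, HEPES pH8.0 buffer containing MgCl2, KCl, DTT and BSA.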

SMILES: Cc1cc2c(C(C)C)c(O)c(O)c(C=O)c2c(O)c1-c1c(C)cc2c(C(C)C)c(O)c(O)c(C=O)c2c1O
- Potency: 47.3 µM (active)
